Measured values from PubChem BioAssay (NCATS).
Values joined by “and” are separate entries in the source; they are usually repeats but may differ in a detail not shown here. Equal entries are not always repeated. Results filed as inconclusive are left out. Active and inactive are the calls of the source. Unless noted, calls follow the shape of the dose curve; as a rule, active = well fitted curve in the direction sought with a large enough effect; inconclusive = small, poorly fitted or top-dose-only effect, or another doubt; inactive = no such curve, though single readings can be large; an effect the other way counts as inactive or inconclusive.

Assays:
[1] = target: Arylsulfatase A (Homo sapiens) (UniProt P15289); assay: qHTS screen for enhancers of Arylsulfatase A (ASA1): LOPAC Validation Assay (AID 720538); also: potency is read from the fitted curve at half-maximal effect
Arylsulfatase A (Homo sapiens), sequence (P15289 whole entry, looked up): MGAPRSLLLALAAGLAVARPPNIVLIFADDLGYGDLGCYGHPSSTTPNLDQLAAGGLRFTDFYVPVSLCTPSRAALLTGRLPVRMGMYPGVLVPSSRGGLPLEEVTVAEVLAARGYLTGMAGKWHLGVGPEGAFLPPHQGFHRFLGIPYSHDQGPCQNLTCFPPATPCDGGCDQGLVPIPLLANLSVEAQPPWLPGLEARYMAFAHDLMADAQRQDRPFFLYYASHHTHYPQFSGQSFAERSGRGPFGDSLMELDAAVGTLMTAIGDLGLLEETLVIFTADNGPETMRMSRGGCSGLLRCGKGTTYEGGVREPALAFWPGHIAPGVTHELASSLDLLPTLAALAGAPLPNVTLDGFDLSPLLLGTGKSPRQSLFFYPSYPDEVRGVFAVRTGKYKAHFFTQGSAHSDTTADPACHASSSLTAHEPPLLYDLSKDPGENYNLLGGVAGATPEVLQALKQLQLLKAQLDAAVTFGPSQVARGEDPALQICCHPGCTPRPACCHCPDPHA
Method in brief: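 Cell-based enhancement test: residual ASA activity in SV40-transformed I179S patient fibroblasts is measured by pNCS turnover (0.5mM final, 14h, room temperature) following 48h compound incubation; higher fluorescence indicates activation.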

[2] = qHTS for compounds that reverse cellular toxicity of Amyloid beta (A-beta) peptide in yeast: LOPAC Validation Assay (AID 720559);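 also: plate controls were DMSO for no effect and equimolar ferric chloride plus clioquinol rescue for full effect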
Method in brief: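 Here, A-beta-toxic yeast grow with test compounds at 30 C for 48 hr before optical density at 600 nm is recorded; data are normalized against DMSO and the FeCl3-clioquinol control.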

[3] = qHTS for Activators of Parkin Expression: LOPAC Validation Assay (NLuc Reporter) (AID 720572)
Method in brief: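 Compound effects on Parkin promoter activity were measured as NanoLuc luminescence after 24 h at 37 C. The neuronal reporter line also carried FLuc, which was read first. LOPAC compounds were tested at 7 concentrations, with normalization to DMSO (0%) and positive control (100%).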

[4] = qHTS for Activators of Parkin Expression: LOPAC Validation Assay (FLuc Reporter) (AID 720573)
Method in brief: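 Readout is FLuc luminescence from neuronal reporter cells (Parkin promoter, FLuc plus NLuc) after 24 h compound exposure in dose response. Values normalized to neutral DMSO and positive-control compounds.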

[5] = target: T1, Hexokinase-4 (Homo sapiens) + Glucokinase regulatory protein (Homo sapiens) (UniProt P35557+Q14397); assay: qHTS assay for inhibitors of recombinant human GCK-GKRP interaction: Diaphorase-coupled assay (AID 743205)
T1 sequence (P35557 whole entry, looked up): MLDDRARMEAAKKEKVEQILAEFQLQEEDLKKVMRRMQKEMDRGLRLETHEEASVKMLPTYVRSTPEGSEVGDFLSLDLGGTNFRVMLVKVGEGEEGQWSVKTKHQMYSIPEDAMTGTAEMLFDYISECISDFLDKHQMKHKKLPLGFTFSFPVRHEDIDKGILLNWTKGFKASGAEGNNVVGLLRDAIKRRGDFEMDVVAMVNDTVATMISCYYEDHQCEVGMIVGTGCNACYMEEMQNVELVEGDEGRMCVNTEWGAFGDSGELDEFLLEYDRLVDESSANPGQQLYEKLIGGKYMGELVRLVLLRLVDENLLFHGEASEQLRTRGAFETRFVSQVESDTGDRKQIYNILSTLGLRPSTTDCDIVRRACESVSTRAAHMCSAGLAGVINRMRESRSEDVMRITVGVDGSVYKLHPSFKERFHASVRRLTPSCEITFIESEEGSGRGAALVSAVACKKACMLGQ
T1 sequence (Q14397 whole entry, looked up): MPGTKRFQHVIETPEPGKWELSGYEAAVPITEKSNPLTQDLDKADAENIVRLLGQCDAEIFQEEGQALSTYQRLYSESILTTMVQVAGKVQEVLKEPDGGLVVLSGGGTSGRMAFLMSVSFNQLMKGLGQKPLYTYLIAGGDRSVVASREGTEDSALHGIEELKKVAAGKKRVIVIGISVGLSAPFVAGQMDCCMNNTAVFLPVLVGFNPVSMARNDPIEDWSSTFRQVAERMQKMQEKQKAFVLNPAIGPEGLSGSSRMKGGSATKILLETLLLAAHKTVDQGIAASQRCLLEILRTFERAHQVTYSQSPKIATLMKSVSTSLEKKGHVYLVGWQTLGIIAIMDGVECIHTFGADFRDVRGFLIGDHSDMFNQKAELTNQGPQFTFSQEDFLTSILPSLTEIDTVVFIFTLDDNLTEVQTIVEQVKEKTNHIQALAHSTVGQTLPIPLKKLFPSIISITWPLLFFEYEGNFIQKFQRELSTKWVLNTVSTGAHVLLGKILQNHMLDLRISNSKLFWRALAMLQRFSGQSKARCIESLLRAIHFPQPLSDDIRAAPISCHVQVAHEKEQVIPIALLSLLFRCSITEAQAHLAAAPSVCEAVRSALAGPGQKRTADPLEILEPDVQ
Method in brief: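 Signal derives from resorufin generated by diaphorase, linked to GCK turnover of glucose (5 mM) and ATP (0.4 mM). Enzyme complex was added after a 20-minute compound preincubation and monitored for 30 minutes.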

[6] = target: T1, Hexokinase-4 (Homo sapiens) + Glucokinase regulatory protein (Homo sapiens); assay: qHTS assay for inhibitors of recombinant human GCK-GKRP interaction: ADP-Glo assay (AID 743206);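 also: plate controls were DMSO plus enzyme for no effect and no enzyme for full effect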
Method in brief: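 Pin-transferred compounds meet a 15 nM GST-GCK/15 nM FLAG-GKRP/2 uM S6P mix (dispense concentrations). ATP is then added to 0.4 mM final with 5 mM glucose, and the reaction runs 60 min at room temperature. ADP is quantified luminescently.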

[7] = target: T1, Hexokinase-4 (Homo sapiens) + Glucokinase regulatory protein (Homo sapiens); assay: qHTS assay for inhibitors of recombinant human GCK-GKRP interaction: HTRF assay (AID 743207);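 also: 0% = DMSO with GCK present and -100% = DMSO wells lacking GCK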
Method in brief: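 Titration screening format: recombinant GST-GCK and FLAG-GKRP at 5 nM, S6P at 2 uM, labelled anti-tag antibodies, 60 min at RT, dual-wavelength HTRF readout.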

[8] = qHTS Assay for Identifying Gametocytocidal Compounds (AID 743244); also: potency is read from the fitted curve at half-maximal effect;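 as to max response: % is scaled to controls: 0 for no effect and ±100 for the full control effect; actives lower the fluorescent signal which means gametocytes are killed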; conditions: P. falciparum 3D7 stage III-V gametocytes, alamarBlue, 72 h; max response: stronger effect = lower value
Method in brief: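 A resazurin-based viability read-out was applied to mature P. falciparum gametocytes: 72 h compound treatment, then 24 h dye incubation, with falling fluorescence signalling gametocytocidal effect.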

[9] = qHTS profiling for inhibitors of Plasmodium falciparum (3D7) proliferation (AID 743322; call rule not given here;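 also: infected erythrocytes exposed to compound for 72 h before lysis; 100% = DMSO vehicle wells and 0% = 0.29 µM artemisinin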); conditions: P. falciparum 3D7 proliferation; at 28.7 µM (top of the series) unless noted
Method in brief: (§1)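 Parasite DNA was quantified by SYBR Green I fluorescence (ex 485, em 535 nm) after overnight lysis in saponin/Triton buffer at room temperature. Cultures at 0.3% parasitemia and 2.5% hematocrit were first exposed to compound for 72 h at 37 C; signals were normalised to artemisinin (0.29 uM) and vehicle wells.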

[10] = qHTS profiling for inhibitors of Plasmodium falciparum (DD2) proliferation (AID 743323; call rule not given here); conditions: lower = more inhibition; at 28.7 µM (top of the series) unless noted
Method in brief: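 SYBR Green fluorescence (ex 485, em 535 nm) of lysed cultures gives parasite DNA content; wells normalized to artemisinin (0.29 uM) and DMSO controls. Infected red cells: 0.3% parasitemia, 2.5% hematocrit, 72 h, 37 C.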

[11] = qHTS assay for small molecule agonists of the antioxidant response element (ARE) signaling pathway measured by Nrf2-dependant transcriptional activity (AID 720636; active = well fitted curve in the direction sought with a large enough effect in the repeat runs; an effect the other way counts as inactive or inconclusive;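 also: HepG2 cells with an ARE-driven luciferase reporter; % of control where 0% means no effect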)
Method in brief: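 In HepG2 cells engineered with an Nrf2-responsive luciferase gene, ARE induction was quantified as luminescence after 16 hr compound treatment at 37 C.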

[12] = qHTS assay for small molecule antagonists of the retinoid-related orphan receptor gamma (ROR-gamma) signaling pathway - cell viability counter screen (AID 720652; active = well fitted curve in the direction sought with a large enough effect in the repeat runs; an effect the other way counts as inactive or inconclusive;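 also: CHO reporter cells with doxycycline-induced ROR-gamma expression; compound exposure lasted 16 hr before ATP read; % is scaled to controls: 0 for no effect and ±100 for the full control effect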)
Method in brief: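 ATP-based viability readout in the ROR-gamma reporter CHO cells after 16 hr compound exposure under doxycycline induction.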

[13] = qHTS assay for small molecule agonists of the antioxidant response element (ARE) signaling pathway measured by Nrf2-dependant transcriptional activity - cell viability counter screen (AID 720653; active = well fitted curve in the direction sought with a large enough effect in the repeat runs; an effect the other way counts as inactive or inconclusive; also: potency is read from the fitted curve at half-maximal effect; as to max response: % is scaled to controls: 0 for no effect and ±100 for the full control effect); conditions: ARE-bla HepG2 viability, CellTiter-Glo ATP luminescence, 16 h; max response: stronger effect = lower value
Method in brief: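 Cytotoxicity counter screen: intracellular ATP quantified by CellTiter-Glo luminescence in the same ARE-bla HepG2 plates, after 16 h compound exposure and a 2 h beta-lactamase substrate step.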

[14] = qHTS assay for cell viability of HEK293 cells (AID 743288); conditions: ATP luminescence (CellTiter-Glo), 18 h; max response: stronger effect = lower value; also: nearly all actives have a fitted effect of over 50% in size; also: potency is read from the fitted curve at half-maximal effect; as to max response: % is scaled to controls: 0 for no effect and ±100 for the full control effect
Method in brief: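 HEK293, 18 h, 37 C, ATP luminescence. Cells at 2,000/well were allowed at least 5 h to settle before dosing; CellTiter-Glo developed 30 min at RT.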

[15] = qHTS assay for cell viability of the p53RE-bla HCT-116 cell line (AID 743292); also: % is scaled to controls: 0 for no effect and ±100 for the full control effect; nearly all actives have a fitted effect of over 55% in size
Method in brief: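 Intracellular ATP of p53RE-bla HCT-116 cells measured by luciferase luminescence following 16 h compound incubation at 37 C; DMSO-only wells served as vehicle controls.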

[16] = qHTS profiling for inhibitors of Plasmodium falciparum (HB3) proliferation (AID 743324); conditions: Plasmodium falciparum HB3 blood-stage proliferation; at 28.7 µM (top of the series);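 also: 100% = DMSO vehicle wells and 0% = artemisinin-treated control wells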
Method in brief: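 SYBR Green fluorescence (485 ex/535 em) of lysed cultures, incubated overnight at room temperature in the dark, quantifies parasite DNA. Infected erythrocytes at 0.3% parasitemia and 2.5% hematocrit were exposed 72 h; values normalized to DMSO and 0.29 uM artemisinin controls.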

[17] = qHTS profiling of the MIPE4 collection as inhibitors of Plasmodium falciparum (3D7) proliferation (AID 743344; call rule not given here;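 also: scaled between DMSO vehicle wells and 0.29 µM artemisinin as full inhibition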); conditions: P. falciparum 3D7 in erythrocytes, SYBR Green DNA fluorescence, 72 h; at 28.5 µM (top of the series)
Method in brief: as §1

[18] = qHTS profiling of the MIPE4 collection as inhibitors of Plasmodium falciparum (DD2) proliferation (AID 743345; call rule not given here); conditions: P. falciparum Dd2 in erythrocytes, SYBR Green DNA, 72 h; at 28.5 µM (top of the series)
Method in brief: as §1

[19] = qHTS profiling of the MIPE4 collection as inhibitors of Plasmodium falciparum (DD2) proliferation (Rep 2) (AID 743346; call rule not given here); conditions: P. falciparum Dd2 in erythrocytes, SYBR Green DNA, 72 h; at 28.5 µM (top of the series)
Method in brief: as §1

[20] = qHTS profiling of the MIPE4 collection as inhibitors of Plasmodium falciparum (HB3) proliferation (AID 743347; call rule not given here;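 also: plate controls were DMSO vehicle wells for no effect and artemisinin wells for full effect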); conditions: P. falciparum HB3 in erythrocytes, SYBR Green DNA, 72 h; at 28.5 µM (top of the series)
Method in brief: as §1

CO[C@@]1(NC(=O)CSCC#N)C(=O)N2C(C(=O)O)=C(CSc3nnnn3C)CS[C@@H]21
inactive: Potency [1] | outcome [2] | Potency [3] | outcome [4] | outcome [5] | outcome [6] | Potency [7] | max response [8] 0.458% and 21.8%

Cc1nc2sccn2c(=O)c1CCN1CCC(=C(c2ccc(F)cc2)c2ccc(F)cc2)CC1
inactive: Potency [1] | outcome [2] | Potency [3] | outcome [4] | outcome [5] | outcome [6] | Potency [7] | max response [8] -7.25% and 26.8%

CC(C)NNC(=O)c1ccncc1
inactive: Potency [1] | outcome [2] | Potency [3] | outcome [4] | outcome [5] | outcome [6] | Potency [7] | max response [8] -4.04% and 10%

CN(C)CCN(Cc1cccs1)c1ccccn1
inactive: Potency [1] | outcome [2] | Potency [3] | outcome [4] | outcome [5] | outcome [6] | Potency [7] | max response [8] -13% and 5.58%

NC(Cc1ccc(Cl)cc1)C(=O)O (stereo unspecified)
inactive: Potency [1] | outcome [2] | Potency [3] | outcome [4] | outcome [5] | outcome [6] | Potency [7] | max response [8] 3.16%

C(=C\c1ccccc1)/CN1CCN(C(c2ccccc2)c2ccccc2)CC1
inactive: Potency [1] | outcome [2] | Potency [3] | outcome [4] | outcome [5] | outcome [6] | Potency [7] | max response [8] -4.21% and 5.87%

COc1ccc2c(c1OC)C(=O)O[C@@H]2[C@H]1c2c(cc3c(c2OC)OCO3)CCN1C
inactive: Potency [1] | outcome [2] | outcome [4] | outcome [5] | outcome [6] | Potency [7] | max response [8] -4.58% and 10.4%

Cc1cccc(C)c1NC(=O)C(C)N (stereo unspecified)
99.5% [at 9.63 µM]: activity, percent of control [10]
inactive: Potency [1] | outcome [5] | outcome [6] | Potency [7] | max response [8] 6.83% and 24.8%
92.4% [at 9.63 µM]: remaining parasite growth % (stronger effect = lower value) [9]

CN=C(NC#N)NCCSCc1nc[nH]c1C
inactive: outcome [2] | Potency [3] | outcome [4] | outcome [11] | outcome [12] | max response [13] 0.359% | outcome [5] | outcome [6] | Potency [7] | max response [8] 2.14% and 13.4% | max response [14] -3.45% | outcome [15]

CCN(CC)CCOCCOC(=O)C1(c2ccccc2)CCCC1
inactive: Potency [1] | outcome [5] | outcome [6] | Potency [7]

Cc1ccc(/C(=C\CN2CCCC2)c2ccccn2)cc1
inactive: Potency [1] | outcome [2] | Potency [3] | outcome [4] | max response [8] 24.5% and 21.6%

O=c1[nH]c(=O)n([C@H]2C[C@H](O)[C@@H](CO)O2)cc1Br
inactive: outcome [2] | Potency [3] | outcome [4] | outcome [11] | outcome [12] | max response [13] -13.7% | outcome [5] | outcome [6] | Potency [7] | max response [8] 2.92% and 14.4% | max response [14] -7.4% | outcome [15]

CN1C[C@H](C(=O)N[C@]2(C)O[C@@]3(O)[C@@H]4CCCN4C(=O)[C@H](Cc4ccccc4)N3C2=O)C[C@@H]2c3cccc4[nH]cc(c34)C[C@H]21
-1.27%: remaining proliferation (% of control), lower = more inhibition [16]
5.44%: parasite growth, % of DMSO control [17]
11.7%: parasite growth, % of control (lower = inhibition) [19]
0.0095%: activity, percent of control [10]
7.94%: parasite growth remaining, % of DMSO control (lower = more inhibition) [18]
inactive: Potency [1] | outcome [2] | Potency [3] | outcome [4] | outcome [5] | outcome [6] | Potency [7]
5.6%: growth, % of control [20]
-0.39%: remaining parasite growth % (stronger effect = lower value) [9]

Cc1ccc(S(=O)(=O)NC(=O)NN2CCCCCC2)cc1
inactive: outcome [2] | Potency [3] | outcome [4] | max response [13] 1.34% | outcome [5] | outcome [6] | Potency [7] | max response [8] -5.27% and 9.03% | max response [14] -0.908% | outcome [15]

Cc1nc2ccccn2c(=O)c1CCN1CCC(C(=O)c2ccc(F)cc2)CC1
active: Potency [1] 19 µM
inactive: outcome [2] | Potency [3] | outcome [4] | outcome [5] | outcome [6] | Potency [7] | max response [8] 14.2%

CN(C)C(=O)Oc1ccc[n+](C)c1
inactive: Potency [1] | outcome [5] | outcome [6] | Potency [7]

CC1=C(C)C(=O)C(CCCCC#CCCCC#CCO)=C(C)C1=O
inactive: Potency [1] | outcome [2] | Potency [3] | outcome [4] | outcome [5] | outcome [6] | Potency [7]
active: Potency [8] 14.1 µM

CC(=O)[C@@]1(O)CC[C@H]2[C@@H]3CCC4=CC(=O)CC[C@]4(C)[C@H]3CC[C@@]21C
inactive: outcome [2] | Potency [3] | outcome [4] | outcome [11] | max response [13] -7.45% | outcome [5] | outcome [6] | Potency [7] | max response [14] -17.3% | outcome [15]

CN(C)CC/C=C1\c2ccccc2COc2ccccc21
inactive: Potency [1] | outcome [2] | Potency [3] | outcome [4] | outcome [5] | outcome [6] | Potency [7]
49.5% [at 9.63 µM]: activity, percent of control [10]
96.2% [at 9.63 µM]: remaining parasite growth % (stronger effect = lower value) [9]

NC(=O)c1cn(Cc2c(F)cccc2F)nn1
inactive: Potency [1] | outcome [2] | Potency [3] | outcome [5] | outcome [6] | Potency [7] | max response [8] 3.65% and -7.75%

Nc1nc(N)c2nc(-c3ccccc3)c(N)nc2n1
active: Potency [13] 25.1 µM | Potency [14] 31.6 µM
inactive: outcome [2] | Potency [3] | outcome [4] | outcome [11] | outcome [12] | outcome [5] | outcome [6] | Potency [7] | outcome [15]

CC[N+](C)(C)c1cccc(O)c1
inactive: Potency [1] | outcome [5] | outcome [6] | Potency [7] | max response [8] 22.6% and 18%
